About 83,000 compounds went through this panel and 20% of them were active in at least one assay; those are over-represented in the sample as a whole.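 The endpoint reported here, percent growth, reads 100 for growth as untreated, 0 for no net growth and -100 for all cells dead.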 Unmarked numbers belong to inactive results. Calls of active or inactive are those of the source. Rule for the calls: active = growth percent below 10; inactive = the rest.

Holding throughout (assay): NCI-60 one-dose screen, 48 h (100 = growth as untreated, 0 = no growth, -100 = all killed)
Holding throughout (conditions): 10 µM unless noted

Assay [1] concerns T-47D breast.
The test system of assay [2] is BT-549 breast.
Assay [3] has as its system MDA-MB-435 melanoma.
For assay [4], the system named is SW-620 colon.
In assay [5] the test system is MCF7 breast.
Assay [6] deals with HCT-116 colon.
In assay [7] the test system is HCC-2998 colon.
Assay [8] concerns KM12 colon.

Take `CC(C)c1ccc(C(=O)Nc2sc3c(c2C(N)=O)CCC(=O)C3)cc1`: the growth in assay [1] is -15.8% (active); in assay [2], -21.9% (active); in assay [3], -11% (active); in assay [4] it was -43.4% (active); in assay [5] it was 5.13% (active); in assay [6], -41.1% (active). Besides, the growth in assay [7] was 14.9%; in assay [8], 1.39% (active).
Consider `CC/C(=C(/c1ccc(Cl)cc1)c1ccc(OCCN(C)C)cc1)c1ccc(Cl)cc1`, for which the growth is 58.4% in assay [1]; 82.7% in assay [2]; 73.1% in assay [3]; 55.8% in assay [4]; 20.5% in assay [5]; 56.7% in assay [6]. Besides, the growth in assay [7] was 46.9%; in assay [8], 56.6%.
Consider `Cn1cc(-c2nonc2-c2cn(C)c3ccccc23)c2ccccc21`, for which the growth was 33.4% in assay [1]; 31.1% in assay [2]; -34.3% (active) in assay [3]; 24.5% in assay [4]; 19.4% in assay [5]; 11.6% in assay [6]. Moreover, the growth in assay [7] was 51.2%; in assay [8], 27.4%.
In the case of `Cc1ccc(C(=O)c2ccc(CC(=O)N/N=C/c3ccccc3O)n2C)cc1`, the growth in assay [1] was 75.6%; in assay [2], 85.1%; in assay [3], 83.2%; in assay [4] it was 89.6%; in assay [5], 81.5%; in assay [6] it was 92.1%. Moreover, the growth in assay [7] is 92.1%; in assay [8], 80.4%.
Regarding `CCOC(=O)c1csc(NC(=O)COc2ccc(/C=C3\Oc4ccccc4C3=O)cc2)n1`, the growth in assay [1] is 97.5%; in assay [2], 88.3%; in assay [3] it was 58.6%; in assay [4], 105%; in assay [5] it was 69%; in assay [6] it was 82.5%. Moreover, the growth in assay [7] was 106%; in assay [8], 88.7%.
Take `CCOC(=O)C/C(=N\Nc1cc(=O)[nH]c2ccc(Br)cc12)C(=O)OCC`: the growth in assay [1] was 105%; in assay [2] it was 96.6%; in assay [3] it was 101%; in assay [4] it was 90.4%; in assay [5], 91.9%; in assay [6], 99.7%. Moreover, the growth in assay [7] is 96.9%; in assay [8], 96%.
As for `COC(=O)c1c(C)nc(C)c2c1C(=O)C(Br)=C(NCc1ccccc1)C2=O`, the growth in assay [1] was 13.7%; in assay [2], 50.9%; in assay [3], -76.5% (active); in assay [4] it was 16.7%; in assay [5] it was -30.2% (active); in assay [6] it was 1.86% (active). For the same compound, the growth was 21.8% in assay [7] and 37.1% in assay [8].
For the compound `COc1ccc(C/C(C)=C(/c2ccc(OCCN(C)C)cc2)c2ccc(OC(=O)NCc3ccccc3)cc2)cc1`, the growth in assay [1] was 51.7%; in assay [2], 82.5%; in assay [3] it was 74.4%; in assay [4], 61.5%; in assay [5] it was 21.2%; in assay [6], 52.1%. In addition, the growth is 66.6% in assay [7] and 72.6% in assay [8].
In the case of `COc1cc2c(c(OC)c1OC)CCC(c1cccc(C(=O)Nc3ccc(C#N)cc3)c1)O2` (stereo not drawn), the growth was 3.61% (active) in assay [1]; 27.2% in assay [2]; 36.6% in assay [3]; 86.7% in assay [4]; 32.5% in assay [5]; 48.8% in assay [6]. In addition, the growth in assay [7] was 73.1%; in assay [8], 60.6%.
For the compound `N#Cc1c(-c2ccc(Cl)cc2)nc(NN2C(=O)c3ccccc3C2=O)nc1N1CCOCC1`, the growth in assay [1] was 94.7%; in assay [2] it was 112%; in assay [3], 106%; in assay [4] it was 98.8%; in assay [5], 101%; in assay [6] it was 99.5%. In addition, the growth in assay [7] is 111%; in assay [8], 107%.
Regarding `NS(=O)(=O)c1ccccc1NC(=O)Nc1nc2ccccc2s1`, the growth is 87.3% in assay [1]; 98.2% in assay [2]; 103% in assay [3]; 101% in assay [4]; 82.4% in assay [5]; 98.8% in assay [6]. For the same compound, the values for the growth in assay [7] and in assay [8] were 95.8% and 104%, respectively.
As for `O=C(Nc1cccc(-c2ccc(N3CCOCC3)nn2)c1)Nc1cccc(C(F)(F)F)c1`, the growth was 8.63% (active) in assay [1]; 40.9% in assay [2]; 69.7% in assay [3]; 110% in assay [4]; 55.3% in assay [5]; 68.2% in assay [6]. Further, the growth in assay [7] was 109%; in assay [8] it was 55.5%.
`Cn1ccnc1C(=O)/C=C/c1ccc(C(=O)Nc2ccc(Cl)cc2)cc1`: the growth is 9.37% (active) in assay [1]; -7.95% (active) in assay [2]; 23.8% in assay [3]; -46.8% (active) in assay [4]; 12.6% in assay [5]; -49% (active) in assay [6]. Moreover, the growth in assay [7] is -10.1% (active); in assay [8], -49.8% (active).
As to `CC(=O)/C(=C\c1c(-c2ccccc2)[nH]c2ccccc12)S(C)(=O)=O`, the growth is 1.27% (active) in assay [1]; 4.06% (active) in assay [2]; -42.7% (active) in assay [3]; 13.7% in assay [4]; 6.97% (active) in assay [5]; 21.2% in assay [6]. In addition, the results for the growth in assay [7] and in assay [8] were 36.8% and 4.04% (active), respectively.
In the case of `NC(=O)c1cccc(-n2ccc3cc(NC(=O)c4ccc(N5CCOCC5)c(C(F)(F)F)c4)ccc32)n1`, the growth in assay [1] was 3.32% (active); in assay [2], 45.3%; in assay [3], 71.3%; in assay [4], 68.2%; in assay [5], 57.1%; in assay [6], 44.5%. Also, the growth in assay [7] was 79.8%; in assay [8] it was 33.3%.
For the compound `C=C(C)[C@@H]1CC[C@]2(C(=O)N3CCOCC3)CC[C@]3(C)[C@H](CC[C@@H]4[C@@]5(C)C/C(=C/c6ccncc6)C(=O)C(C)(C)[C@@H]5CC[C@]43C)[C@@H]12`, the growth in assay [1] is 26.5%; in assay [2], 73.4%; in assay [3], 62.3%; in assay [4], 50.3%; in assay [5] it was 28.9%; in assay [6], 32.4%. The growth in assay [7] was 58.7%; in assay [8], 52.2%.

The values are drawn from PubChem BioAssay (NCI).
